Screening results deposited in PubChem BioAssay by several laboratories.
AHR activator = human AHR activation; P35869; AHR-responsive luciferase reporter cells, luminescence; activation, % at 5 µM; hit rate 2.5% among 320,000; AID 2796; in the data active = activation above about 47%
Target sequence (P35869 whole entry, looked up): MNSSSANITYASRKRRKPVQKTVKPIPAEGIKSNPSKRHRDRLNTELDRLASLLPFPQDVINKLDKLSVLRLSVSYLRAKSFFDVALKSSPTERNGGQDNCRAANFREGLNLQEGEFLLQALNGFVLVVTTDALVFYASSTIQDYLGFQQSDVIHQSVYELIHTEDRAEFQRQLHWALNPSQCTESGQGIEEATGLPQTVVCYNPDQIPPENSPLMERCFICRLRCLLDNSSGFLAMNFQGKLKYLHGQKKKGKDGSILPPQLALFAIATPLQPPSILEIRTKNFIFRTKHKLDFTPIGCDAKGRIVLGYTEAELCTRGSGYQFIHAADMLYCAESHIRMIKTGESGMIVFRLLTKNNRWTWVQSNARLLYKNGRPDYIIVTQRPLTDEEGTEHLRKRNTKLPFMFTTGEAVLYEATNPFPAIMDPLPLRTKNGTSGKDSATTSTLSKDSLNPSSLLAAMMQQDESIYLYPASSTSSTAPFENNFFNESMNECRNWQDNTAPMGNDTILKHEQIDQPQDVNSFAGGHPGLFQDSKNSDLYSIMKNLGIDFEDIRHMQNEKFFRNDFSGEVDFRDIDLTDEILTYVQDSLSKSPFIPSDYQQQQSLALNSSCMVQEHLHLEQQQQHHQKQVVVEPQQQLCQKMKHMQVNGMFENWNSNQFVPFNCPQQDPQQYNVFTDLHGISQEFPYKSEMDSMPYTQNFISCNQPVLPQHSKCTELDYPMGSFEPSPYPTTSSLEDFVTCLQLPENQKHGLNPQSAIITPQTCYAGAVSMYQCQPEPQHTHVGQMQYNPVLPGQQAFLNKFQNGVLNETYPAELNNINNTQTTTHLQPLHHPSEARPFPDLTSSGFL
AI-2 QS mod = modulates the Vibrio harveyi AI-2 quorum sensing system; hit rate 0.4% among 300,000; Vibrio harveyi JMH597 AI-2 luminescence/OD600 ratio, 9 h; active compounds read low; strain lacks LuxN and CqsS sensors; 0 = neutral-control median; activity change, % at 7.5 µM; AID 2094; in the data active = activity change below about -75%, passing the limit was not always enough;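 note: luminescence divided by OD600 gain over 9 h not by final OD600 alone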
SUMO Mot1 rescue = inhibitors of SUMOylation pathway: yeast Mot1-301 growth rescue; AID 2716; S. cerevisiae Mot1-301 growth rescue, ATP luminescence, 38.5C; percent above DMSO median, 100 means doubled; growth rescue, % at 18.8 µM; hit rate 1% among 320,000;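 active = every valid replicate shows activation above 250% relative to neutral control wells; inactive = the rest, any valid replicate at or below 250%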
NTR1 agonist = agonists of human neurotensin receptor NTR1 | P30989 | NTR1-U2OS beta-arrestin-GFP spot imaging, agonist mode | activation, % at 20 µM | hit rate 0.17% among 330,000 | AID 493036;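 active = activation at or above 40% of the spot to cytoplasm intensity ratio, with at least 20 cells analyzed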
NR3A LBD binder = modulators (binders) of human NR3A ligand-binding domain. NR3A LBD differential scanning fluorimetry, Tm shift; 0% = protein alone, 100% = glycine-bound protein. Tm shift relative to glycine control, % at 25 µM. hit rate 2.5% among 340,000. AID 1259313;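 active = melting temperature shift of at least 10% of the positive control shift, at one fixed dose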
H9c2 protect = myocardial damage modulation in H9c2 cells | H9c2 cardiomyocytes, H2O2 injury protection, ATPLite, 2 h | protection from H2O2 cell death, % at 20 µM | hit rate 0.63% among 360,000 | AID 588492;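 active = compounds giving at least 50% protection of heart cells from peroxide-induced death in the single-dose screen, raw or plate-pattern-corrected value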
Large screens that a line does not name were inactive; ! = not confirmed by another sample. This is a sample that favours compounds with a hit; in the whole collection about 6.2% have one here.

Cc1cc(C)n(CCNS(=O)(=O)c2ccccc2)n1	none
Cc1ccccc1NC(=O)NC1(C(=O)NCc2ccco2)CCCCC1	none
C[C@@H]1CCCCO[C@@H](CN(C)Cc2ccncc2)[C@@H](C)CN([C@H](C)CO)C(=O)c2cc(NC(=O)c3ccccc3)ccc2O1	none (no result: AHR activator, AI-2 QS mod, SUMO Mot1 rescue, NTR1 agonist, NR3A LBD binder)
CN(C)C1(CNC(=O)C2CCC(=O)N(CCc3ccc(Cl)cc3)C2)CCCCC1 (stereo not given)	none
Cc1ccc(C(=O)Nc2cccc(C(F)(F)F)c2)cc1NC(=O)c1csc(-c2ccncc2)n1	H9c2 protect 55!
N#C/C(=C\c1ccc(OC(=O)c2ccc(Cl)s2)cc1)c1nc2ccccc2[nH]1	AHR activator 49
Cc1c(C)c2ccc(OCC(=O)N[C@@H](Cc3ccccc3)C(=O)O)cc2oc1=O	none (no result: NTR1 agonist)
Cc1ccc(S(=O)(=O)N2CCC3(CC2)OCCO3)s1	none
CC1=C(C(=O)OCc2ccccc2)C(c2ccccc2)NC(=O)N1 (stereo not given)	none
CCOC(=O)C1=CCCN(S(=O)(=O)c2ccc(C)cc2)C1	none (no result: AHR activator, AI-2 QS mod, SUMO Mot1 rescue, NTR1 agonist, NR3A LBD binder)
COc1ccc(C)cc1N(C(=O)c1ccc(F)cc1)c1nc2ccccc2s1	NR3A LBD binder 11
CCCn1c(O)c(/C=C2\C=NN=C2c2ccccc2)sc1=S	NR3A LBD binder 16 (no result: SUMO Mot1 rescue)
Cc1cnc(NC(=O)c2cc3c(C)nn(-c4ccccc4)c3s2)s1	AHR activator 60.7
O=C(N/N=C/c1cccc([N+](=O)[O-])c1)c1cc2ccccc2o1	NR3A LBD binder 13
NCC1C2CCC(O2)C1CO (stereo not given)	none (no result: AHR activator, AI-2 QS mod, SUMO Mot1 rescue, NTR1 agonist, NR3A LBD binder)
Cc1cccc(NC(=O)CSc2nnc(C)c(=O)n2N)c1	SUMO Mot1 rescue 461.1
CCC(C(=O)O)n1c(C(F)(F)F)nc2ccccc21 (stereo not given)	NR3A LBD binder 11.7
Cc1ccc(Nc2ncnc(-n3cccc3)n2)cc1Cl	AHR activator 58
O=S(=O)(c1ccccc1)c1ccc(C(F)(F)F)cn1	none
COc1ccc(CCNC(=O)C(=O)NCC2OCCN2C(=O)c2ccc(Cl)cc2)cc1OC (stereo not given)	none
O=S(=O)(Nc1ccc(-c2csc(-c3ccccc3)n2)cc1)c1ccc(F)cc1	NR3A LBD binder 22
CCN(C(=O)CSc1nc2n[nH]c(C)c2c(=N)n1-c1ccc(Cl)c(C)c1)c1cccc(C)c1	none
Cc1ccc(-c2cc(=O)c3ccccc3[nH]2)cc1	AHR activator 50.0
CCOC(=O)c1c(C)n(C)c2ccc(OC(C)=O)cc12	none
Cc1cc(Nc2ccccc2Cl)nc(-c2ccccc2O)n1	none
O=C(Nc1ccccc1)Nc1nnc(-c2cccs2)s1	AHR activator 114.9, NR3A LBD binder 22.0
COc1cnc(-c2cccc(C(F)(F)F)c2)c(NC(=O)c2cc3ccccc3s2)n1	none (no result: AHR activator, AI-2 QS mod, SUMO Mot1 rescue, NTR1 agonist, NR3A LBD binder)
COc1cccc(CN(C(=O)Cc2c[nH]c3ccccc23)C(C(=O)NC2CCCCC2)c2ccc(C)o2)c1 (stereo not given)	NR3A LBD binder 23
O=C(O)c1cc(NS(=O)(=O)c2ccc(F)cc2)cc(NS(=O)(=O)c2ccc(F)cc2)c1	none (no result: AI-2 QS mod)
CC(=O)n1c(-c2ccccc2)c(-c2ccccc2)n(C)c1=O	none
CN(C)CCN(C(=O)c1ccc(C(=O)c2ccccc2)cc1)c1nc2cc3c(cc2s1)OCO3	NR3A LBD binder 11.1
O=C(N/N=C/c1ccc(O)c(O)c1)c1cc(-c2ccccc2)nc2ccccc12	H9c2 protect 61
CCNC(=S)N(Cc1ccc(OC)cc1)C1CC(=O)N(c2ccc(OCC)cc2)C1=O (stereo not given)	NR3A LBD binder 18
CCC1CCCCN1CCCNC(=O)c1cc2c(=O)oc3ccc(C)cc3c2s1 (stereo not given)	none
Cc1ccc(CNCc2cc3c(C(C)(C)C)nn(-c4ccccc4)c3[nH]c2=O)cc1	H9c2 protect 58.0
CCN=C1S/C(=C\c2ccc(O)c(OCC)c2)C(=O)N1CC	none
CCCc1c(C(=O)N/N=C/c2cccc3ccccc23)nnn1-c1nonc1N	NR3A LBD binder 40
COc1cccc(/C=N/NC(=O)c2nc(-c3ccccc3)cc(-c3ccccc3)n2)c1	H9c2 protect 89
COc1cccc(-n2c(SCC(=O)N3CCCCC3)nc3c([nH]c4ccccc43)c2=O)c1	none
CN(C)c1ccc(NC(=S)c2ccc3ccccc3n2)cc1	AHR activator 48.2
CC(C(=O)N(C)Cc1ccccc1)N1CCN(C/C=C/c2ccccc2)CC1 (stereo not given)	SUMO Mot1 rescue 282
CCN(CC(=O)Nc1ccccc1C(F)(F)F)C(=O)CCS(=O)(=O)c1ccc(C)cc1	none
CC(C)CC1C(=O)N(Cc2cn(CC3CCCCC3)nn2)CCS(=O)(=O)N1Cc1ccc(-c2ccc(F)nc2)cc1 (stereo not given)	none (no result: AHR activator, AI-2 QS mod, SUMO Mot1 rescue, NTR1 agonist, NR3A LBD binder)
CC1(C(=O)NS(=O)(=O)c2ccc(F)cc2F)CCN1C(=O)CC1CCCCC1 (stereo not given)	none (no result: AHR activator, AI-2 QS mod, SUMO Mot1 rescue, NTR1 agonist, NR3A LBD binder)
Cc1cc(C)c(C)c(S(=O)(=O)NCc2ccc(C(=O)NCC3CCCO3)cc2)c1C (stereo not given)	none
Cc1ccc(C(=O)Nc2ccccc2C(=O)NC(CC(=O)O)C(=O)O)cc1 (stereo not given)	none
CCOC(=O)C1=C(CC)Nc2ccccc2N=C1NC(=O)c1cc(S(=O)(=O)N(C)C)ccc1Cl	NR3A LBD binder 17
O=C(C1=C(O)/C(=C/c2ccc(O)cc2)CCC1)C(F)(F)F	NR3A LBD binder 12.3
O=C(CSc1nnc(-c2c[nH]c3ccccc23)o1)NCC1CCCO1 (stereo not given)	SUMO Mot1 rescue 285.5 (no result: AI-2 QS mod)
O=C(N/N=C/c1cccc(O)c1)c1csc2ccccc12	AI-2 QS mod inconclusive, NR3A LBD binder 22
CC1(C)Cc2c(sc3nc(-c4cccs4)n(N)c(=O)c23)CO1	AHR activator 73
C[C@H]1CN([C@@H](C)CO)C(=O)c2cc(Br)cnc2O[C@H]1CN(C)Cc1ccc(Oc2ccccc2)cc1	none (no result: AHR activator, AI-2 QS mod, SUMO Mot1 rescue, NTR1 agonist, NR3A LBD binder)
N#Cc1c([N+](=O)[O-])cc([N+](=O)[O-])cc1S(=O)(=O)Cc1ccccc1	none (no result: AI-2 QS mod)
CCc1nc2ccc(C(=O)Nc3cccc(OCC(=O)N(C)C)c3)cn2c1N(C)Cc1cc2ccccc2s1	H9c2 protect 54 (no result: AHR activator, AI-2 QS mod, SUMO Mot1 rescue, NTR1 agonist, NR3A LBD binder)
COc1ccc(C(=O)COc2ccc(NC(C)=O)cc2)cc1	NR3A LBD binder 13
COC(=O)C1(c2ccccc2)NC(c2ccc(O)cc2)C2C(=O)N(c3ccc4c(c3)OCO4)C(=O)C21 (stereo not given)	SUMO Mot1 rescue 260
C=C(C)COc1ccc(-c2[nH]ncc2-c2ccccc2)c(O)c1	none
CC(OC(=O)C1CCCCC1)C(=O)Nc1ccc(S(N)(=O)=O)cc1 (stereo not given)	none (no result: AI-2 QS mod)
O=C(NC1CCN(Cc2ccc(Cl)cc2)CC1)c1cn(-c2ccccc2)nc1-c1cccnc1	none (no result: AI-2 QS mod)
CC(C)CC(NC(=O)c1ccc(Cl)cc1Cl)C(=O)O (stereo not given)	SUMO Mot1 rescue 271.0
